Data from PubChem BioAssay (NCATS).
Inconclusive results are not listed. Calls of active or inactive are those of the source. Calls come from the whole dose curve; as a rule, active = well fitted curve in the direction sought with a large enough effect; inconclusive = small, poorly fitted or top-dose-only effect, or another doubt; inactive = no such curve, though single readings can be large; an effect the other way counts as inactive or inconclusive.

What was measured:
[1] = Quantitative highthroughput screen to assess conditional lethalithy of NOMO1 cells grown in RPMI1640 with untreated serum (RPMI+s) (AID 1963876); note: nearly all actives have a fitted effect of over 35% in size; note: potency is the fitted concentration of half-maximal effect;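 for viability: 100% = DMSO wells and 0% = empty wells without cells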
In short: (§1)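 Each medium arm—HPLM with 10% dialyzed FBS, or RPMI1640 with 5 mM glucose and 10% untreated or dialyzed FBS—was screened against an 11-point, 3-fold compound titration for 48 h at 37 °C, with CellTiter-Glo luminescence as endpoint.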

[2] = Quantitative highthroughput screen to assess conditional lethalithy of NOMO1 cells grown in Human Plasma-Like Medium with dialyzed fetal bovine serum (HPLM+ds) (AID 1963878); note: nearly all actives have a fitted effect of over 35% in size; note: potency is the fitted concentration of half-maximal effect;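 for viability: 100% = DMSO wells and 0% = empty wells on each plate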
In short: as §1

[3] = Quantitative highthroughput screen to assess conditional lethalithy of P12 Ichikawa cells grown in Human Plasma-Like Medium with dialyzed fetal bovine serum (HPLM+ds) (AID 1963879); details: Potency: viability; note: nearly all actives have a fitted effect of over 35% in size; note: potency is the fitted concentration of half-maximal effect; for viability: series mostly up to about 46 µM
In short: as §1

[4] = Quantitative highthroughput screen to assess conditional lethalithy of P12 Ichikawa cells grown in RPMI1640 with dialyzed fetal bovine serum (RPMI+ds) (AID 1963880); details: Potency: P12-Ichikawa viability; note: nearly all actives have a fitted effect of over 35% in size; note: potency is the fitted concentration of half-maximal effect;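 for viability: 100% = DMSO wells and 0% = empty wells on each plate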
In short: as §1

[5] = Quantitative highthroughput screen to assess conditional lethalithy of SEM cells grown in Human Plasma-Like Medium with dialyzed fetal bovine serum (HPLM+ds) (AID 1963882); note: nearly all actives have a fitted effect of over 35% in size; note: potency is the fitted concentration of half-maximal effect; for viability: series mostly up to about 46 µM
In short: as §1

[6] = Quantitative highthroughput screen to assess conditional lethalithy of SEM cells grown in RPMI1640 with unreated serum (RPMI+s) (AID 1963883); note: nearly all actives have a fitted effect of over 35% in size; note: potency is the fitted concentration of half-maximal effect;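 for viability: 100% = DMSO wells and 0% = empty wells without cells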
In short: as §1

[7] = Quantitative highthroughput screen to assess conditional lethalithy of SEM cells grown in RPMI1640 with dialyzed fetal bovine serum (RPMI+ds) (AID 1963884); note: nearly all actives have a fitted effect of over 35% in size; note: potency is the fitted concentration of half-maximal effect;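 for viability: series mostly up to about 46 µM; 100% = DMSO control wells and 0% = empty wells without cells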
In short: as §1

[8] = Quantitative highthroughput screen to assess conditional lethalithy of NOMO1 cells grown in RPMI1640 with dialyzed fetal bovine serum (RPMI+ds) (AID 1963877); note: potency is the fitted concentration of half-maximal effect; nearly all actives have a fitted effect of over 30% in size
In short: as §1

[9] = Quantitative highthroughput screen to assess conditional lethalithy of P12 Ichikawa cells grown in RPMI1640 with untreated serum (RPMI+s) (AID 1963881); details: Potency: viability; note: nearly all actives have a fitted effect of over 35% in size; note: potency is the fitted concentration of half-maximal effect;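 for viability: series mostly up to about 46 µM; 100% = DMSO wells and 0% = empty wells without cells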
In short: as §1

[10] = Cellular viability qHTS for adrenocortical cancer (ACC) cell line SW-13 (AID 1963989); details: SW-13 ACC cells viability, CellTiter-Glo, 48 h; activity (max response): active compounds read low;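 note: cells grown in serum-free medium with ITS supplement; % is set by controls: 0 for no effect and ±100 for the full control effect; nearly all actives have a fitted effect of over 65% in size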
In short: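 Viability was read as CellTiter-Glo luminescence after 48 h compound treatment (up to 46 uM final) of SW-13 cells grown serum-free; titration curves were fit with a four-parameter logistic model to give IC50 and efficacy.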

[11] = Cellular viability qHTS for adrenocortical cancer (ACC) cell line NCI-H295R (AID 1963990);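 note: 0% = DMSO only wells and -100% = full killing with cytotoxic reference compound; nearly all actives have a fitted effect of over 60% in size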
In short: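 CellTiter-Glo ATP luminescence, read 48 h after compound addition, measured viability of NCI-H295R adrenocortical cells grown serum-free with ITS. Final concentrations spanned up to 46 uM. Data normalized to DMSO and doxorubicin, fitted for IC50 and maximal response.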

CCN(CC)CCOc1ccc(C(=C(Cl)c2ccccc2)c2ccccc2)cc1
inactive: Potency [1] | Potency [2] | Potency [3] | Potency [5] | Potency [6] | Potency [7]
active: Potency [4] 20.9 µM

Cc1cccc(C=NNc2cc(N3CCOCC3)nc(OCCc3ccccn3)n2)c1
active: Potency [1] 2.09 µM | Potency [8] 1.05 µM | Potency [6] 11.8 µM | Potency [7] 14.8 µM

CN(CC=CC#CC(C)(C)C)Cc1cccc2ccccc12
inactive: Potency [1] | Potency [2] | Potency [3] | Potency [4] | Potency [9] | Potency [6] | Potency [7]

Cc1cccc(-c2[nH]ncc2-c2ccc3ncccc3n2)n1
inactive: Potency [1] | activity (max response) [10] 4.45% | Potency [11]
active: Potency [8] 18.7 µM

C[C@@H](O)[C@H]1C(=O)N2C(C(=O)OCOC(=O)C(C)(C)C)=C(SC3CN(C4=NCCS4)C3)[C@H](C)[C@H]12
inactive: Potency [1] | Potency [5] | Potency [7]
active: Potency [8] 7.43 µM

Cc1ccccc1C(C(=O)NC1CCCC1)N(C(=O)Cn1cnc2ccccc21)c1cccc(F)c1 (stereo unspecified)
inactive: Potency [1] | Potency [2] | Potency [3] | Potency [4] | Potency [9] | Potency [5] | Potency [7]

O=C(C=Cc1ccc(/C=C/C(=O)Nc2ccc(C3=NCCN3)cc2)cc1)Nc1ccc(C2=NCCN2)cc1
inactive: Potency [1] | Potency [2] | Potency [3] | Potency [4] | Potency [9] | Potency [5]

CC(=CC(=O)Nc1ccccc1C(=O)O)c1ccc2ccccc2c1
inactive: Potency [1] | Potency [2] | Potency [3] | Potency [4] | Potency [9]
active: Potency [6] 23.5 µM

CC[C@]1(O)C[C@H]2CN(CCC3=c4ccccc4=N[C]3[C@@](C(=O)OC)(c3cc4c(cc3OC)N(C)[C@H]3[C@@](O)(C(N)=O)[C@H](O)[C@]5(CC)C=CCN6CC[C@]43[C@@H]65)C2)C1
active: Potency [1] 0.0935 µM | Potency [2] 0.0148 µM | Potency [3] 0.0833 µM | Potency [4] 0.132 µM | Potency [9] 0.0662 µM | Potency [5] 0.118 µM | Potency [6] 0.059 µM | Potency [7] 0.118 µM

O=C1NC(=O)C(=Cc2ccc(-c3ccc(F)cc3O)o2)S1
active: Potency [9] 6.62 µM
inactive: Potency [1] | Potency [2] | Potency [3] | Potency [5] | Potency [6]

C[C@@]12C(=O)OC(=O)[C@@]1(C)C1CCC2O1
active: Potency [1] 8.33 µM | Potency [2] 6.62 µM | Potency [3] 8.33 µM | Potency [4] 9.35 µM | Potency [9] 9.35 µM | Potency [5] 8.33 µM | Potency [6] 6.62 µM
